Among the data in PubChem BioAssay (Tox21) are Potency and outcome values, retold here.

Calls of active or inactive are those of the source. Unless noted, the call rests on the fitted dose curve; in most records, active means well fitted curve in the direction sought with a large enough effect in the repeat runs; inconclusive means weak or mixed curves; inactive means no such curve, though single readings can be large; an effect the other way counts as inactive or inconclusive.

Experiment [1] is described as follows: qHTS assay to identify small molecule antagonists of the thyroid receptor (TR) signaling pathway - cell viability counter screen (AID 743064). Further: nearly all actives have a fitted effect of over 50% in size. Further: potency means the concentration at half of the fitted maximal effect. An outline of the steps:
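In rat pituitary GH3.TRE-Luc reporter cells co-exposed to compound and 1 nM T3 for 23.5 h, cytotoxicity was assessed with CellTiter-Fluor in the same wells, read by fluorescence.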
A general note: In qHTS, concentration-response curves come from the screen itself.

Experiment [2] can be described thus: qHTS assay to identify small molecule antagonists of the thyroid receptor (TR) signaling pathway (AID 743065). Further: nearly all actives have a fitted effect of over 55% in size. Further: potency means the concentration at half of the fitted maximal effect. An outline of the steps:
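Antagonism measured as loss of luciferase signal in GH3 cells stably carrying a TRE-luciferase reporter, co-treated with compound and T3 (1 nM final) for 23.5 h at 37 C. Viability was read in the same well by CellTiter-Fluor.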

Experiment [3] concerns thyroid hormone receptor (rat, GH3 cells). The experiment in a line: qHTS assay to identify small molecule agonists of the thyroid receptor (TR) signaling pathway (AID 743066; calls by dose curve; further: potency means the concentration at half of the fitted maximal effect).
Experiment [4] is described as follows: qHTS assay to identify small molecule antagonists of the estrogen receptor alpha (ER-alpha) signaling pathway - cell viability counter screen (AID 743074; calls by dose curve;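 further: HEK293 cells carrying ER-alpha-UAS-bla reporter stimulated with 17beta-estradiol; nearly all actives have a fitted effect of over 45% in size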).
Experiment [5] can be described thus: qHTS assay to identify small molecule antagonists of the estrogen receptor alpha (ER-alpha) signaling pathway using the BG1 cell line - cell viability counter screen (AID 743081).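 Further: compound given together with 17beta-estradiol as the ER stimulus; series mostly up to about 70 µM; nearly all actives have a fitted effect of over 45% in size.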
Experiment [6] concerns the target Estrogen receptor (Homo sapiens) (UniProt P03372). The experiment is described as follows: qHTS assay to identify small molecule agonists of the estrogen receptor alpha (ER-alpha) signaling pathway (AID 743075; calls by dose curve; further: potency means the concentration at half of the fitted maximal effect).
The target is the same in experiment [7]. The experiment in a line: qHTS assay to identify small molecule agonists of the estrogen receptor alpha (ER-alpha) signaling pathway using the BG1 cell line (AID 743079). Further: nearly all actives have a fitted effect of over 20% in size. Further: potency means the concentration at half of the fitted maximal effect.
Experiment [8] is described as follows: qHTS assay to identify small molecule antagonists of the estrogen receptor alpha (ER-alpha) signaling pathway using the BG1 cell line (AID 743080; calls by dose curve; further: nearly all actives have a fitted effect of over 25% in size; further: potency means the concentration at half of the fitted maximal effect). The method, boiled down:
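Antagonist mode: compounds in DMSO were pinned onto BG1-Luc-4E2 cells alongside 17beta-estradiol agonist, incubated 21.5 h, and ERE-driven luciferase measured with ONE-Glo. Cytotoxicity was multiplexed using CellTiter-Fluor fluorescence.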

For the next experiment, the target named is Aromatase (Homo sapiens) (UniProt P11511). The experiment in a line: qHTS assay to identify aromatase inhibitors (AID 743083). Further: series mostly up to about 70 µM; nearly all actives have a fitted effect of over 55% in size.
Sequence of Aromatase (Homo sapiens) (P11511 whole entry, looked up): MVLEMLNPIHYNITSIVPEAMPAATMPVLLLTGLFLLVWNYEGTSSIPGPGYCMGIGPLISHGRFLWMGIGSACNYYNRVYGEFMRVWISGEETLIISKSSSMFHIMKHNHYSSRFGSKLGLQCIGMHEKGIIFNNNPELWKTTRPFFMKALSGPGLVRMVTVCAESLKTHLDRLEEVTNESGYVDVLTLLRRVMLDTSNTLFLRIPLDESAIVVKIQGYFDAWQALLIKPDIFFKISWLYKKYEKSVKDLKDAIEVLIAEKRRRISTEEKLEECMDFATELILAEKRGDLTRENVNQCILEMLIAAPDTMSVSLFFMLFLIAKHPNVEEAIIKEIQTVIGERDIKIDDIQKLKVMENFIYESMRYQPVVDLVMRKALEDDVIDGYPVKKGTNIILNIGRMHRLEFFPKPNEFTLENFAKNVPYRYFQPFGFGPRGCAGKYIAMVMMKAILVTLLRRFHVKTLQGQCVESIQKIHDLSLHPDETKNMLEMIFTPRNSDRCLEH
In experiment [9] the target is Estrogen receptor (Homo sapiens) (UniProt P03372). The experiment is described as follows: qHTS assay to identify small molecule antagonists of the estrogen receptor alpha (ER-alpha) signaling pathway (AID 743069; active means well fitted curve in the direction sought with a large enough effect in the signal ratio in the repeat runs, not every such curve was filed as active; inconclusive means weak or mixed curves, or effect the other way; inactive means no such curve, though single readings can be large or run the other way; the % refers to the signal ratio; further: potency means the concentration at half of the fitted maximal effect). The method, boiled down:
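Compound effects are measured against 17beta-estradiol stimulation in HEK293 cells with a UAS-controlled beta-lactamase reporter for ER-alpha. Exposure lasts 18 hr at 37C; LiveBLAzer B/G FRET substrate follows for 2 hr at room temperature.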

Sequence of Estrogen receptor (Homo sapiens) (P03372 whole entry, looked up): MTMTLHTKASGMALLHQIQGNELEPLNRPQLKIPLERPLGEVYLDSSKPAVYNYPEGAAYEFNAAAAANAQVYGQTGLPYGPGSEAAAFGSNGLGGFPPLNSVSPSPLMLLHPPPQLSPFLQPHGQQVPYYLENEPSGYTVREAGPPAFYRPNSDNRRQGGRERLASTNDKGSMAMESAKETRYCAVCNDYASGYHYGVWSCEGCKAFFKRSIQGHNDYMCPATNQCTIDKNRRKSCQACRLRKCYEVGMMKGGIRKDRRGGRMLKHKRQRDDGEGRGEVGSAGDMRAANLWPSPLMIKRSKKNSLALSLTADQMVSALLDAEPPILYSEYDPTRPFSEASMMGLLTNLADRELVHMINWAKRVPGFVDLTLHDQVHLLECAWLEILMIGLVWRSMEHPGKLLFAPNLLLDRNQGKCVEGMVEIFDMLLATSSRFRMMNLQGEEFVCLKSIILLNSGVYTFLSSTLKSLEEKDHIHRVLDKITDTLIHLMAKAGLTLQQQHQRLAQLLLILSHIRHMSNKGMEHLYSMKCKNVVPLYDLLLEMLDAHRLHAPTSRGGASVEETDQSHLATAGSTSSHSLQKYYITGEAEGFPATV

Regarding `C=CC(=O)OCCOC(=O)CCC(=O)O`, the Potency entry in experiment [1], in experiment [2], in [3] and in experiment [5] was “inactive” throughout. For the same compound, the compound was called inactive in [4].
As for `NC(N)=N/N=C/c1c(Cl)cccc1Cl`, the Potency in experiment [1] and in [2] was 23.7 µM (active) each time. Also, the Potency result (in experiment [3]; in experiment [6]; in [7]; in [8]; in the experiment with Aromatase (Homo sapiens)) was “inactive” each time. Further, in [4], the outcome was inactive.
As for `NC1CCN(c2nc3c(cc2F)c(=O)c(C(=O)O)cn3-c2ccc(F)cc2F)C1` (stereo not given), the Potency result (in experiment [1]; in experiment [3]; in [6]; in experiment [7]; in experiment [8]; with Aromatase (Homo sapiens)) was “inactive” each time. In [2], the Potency is 23.7 µM (active). In addition, the outcome in experiment [4] was inactive.
Turning to `COc1ccc(OC)c(OC)c1`, the Potency result in [1], in experiment [2], in experiment [3], in experiment [9], in [6] and in [8] was “inactive” throughout. The Potency result (in experiment [5]; in the experiment with Aromatase (Homo sapiens)) was “inactive” in each case. Besides, the call in [4] was inactive.
On to `C1CCC2OC2C1` (stereo not given), for which the Potency result in experiment [1], in experiment [2], in experiment [3], in experiment [9], in experiment [6] and in experiment [8] was “inactive” in each case. Further, the Potency result (in [5]; in the experiment with Aromatase (Homo sapiens)) was “inactive” in each case. Moreover, in [4], the outcome was inactive.
As to `CCOC(=O)C1=NN(c2ccccc2)C(=O)C1`, the Potency result in [1], in experiment [2], in experiment [3], in experiment [6], in [7] and in experiment [8] was “inactive” in each case. Moreover, the Potency result (in experiment [5]; with Aromatase (Homo sapiens)) was “inactive” throughout. Further, the call in experiment [4] was inactive.
With `C=C(C)C(=O)OCCOc1ccccc1`, the Potency entry in experiment [1], in experiment [2], in experiment [3], in [6], in experiment [8] and in [5] was “inactive” each time. Also, in experiment [4], the compound was called inactive. The Potency in [7] was 43.3 µM (active).
Take `CCCCCCCCCCCCC(=O)O`: the Potency entry in experiment [1], in experiment [2], in experiment [3], in experiment [6], in experiment [8] and in [5] was “inactive” in each case. In addition, the Potency result with Aromatase (Homo sapiens) is “inactive”. In experiment [4], the compound was called inactive.
For `CC(=O)/C=C/C1C(C)=CCCC1(C)C` (stereo not given), the Potency entry in experiment [1], in experiment [2], in experiment [3], in [9], in experiment [6] and in experiment [8] was “inactive” each time. Further, the Potency result (in [5]; with Aromatase (Homo sapiens)) was “inactive” each time. Besides, in experiment [4], the compound was classed as inactive.
With `C[C@@H](C1=C(CCN(C)C)Cc2ccccc21)c1ccccn1`, the Potency in [1] is 29.8 µM (active); in experiment [2], 26.6 µM (active). In addition, the Potency entry in experiment [3] and in [5] was “inactive” each time. Also, the result in experiment [4] was inactive.
Turning to `CC(=O)O[C@@H]1C(=O)O[C@@H]2[C@H]1OC(=O)[C@@H]2OC(C)=O`, the Potency result in experiment [1], in experiment [2], in experiment [3], in experiment [9], in experiment [6] and in experiment [8] was “inactive” throughout. The Potency entry (in experiment [5]; with Aromatase (Homo sapiens)) was “inactive” in each case. Moreover, in [4], the call was inactive.
With `CC/C(=C\C(=N/O)C(N)=O)C(C)[N+](=O)[O-]` (stereo not given), the Potency entry in experiment [1], in experiment [2], in [3], in [6], in [7] and in experiment [8] was “inactive” in each case. The Potency result (in [5]; with Aromatase (Homo sapiens)) was “inactive” in each case. Besides, the compound was classed as inactive in [4].
On to `CC(C)=CCCC(C)CC=O` (stereo not given), for which the Potency result in experiment [1], in [2], in [3] and in [5] was “inactive” each time. Also, the compound was classed as inactive in experiment [4].
As for `Cc1nc2ccccc2n1Cc1ccc(Cl)cc1`, the Potency result (in experiment [1]; in experiment [3]; in experiment [9]; in [6]; in the experiment with Aromatase (Homo sapiens)) was “inactive” each time. The Potency was 6.68 µM (active) in [2] and 2.37 µM (active) in [8].
In the case of `C=Cc1c(C)c2cc3[nH]c(cc4nc(cc5nc(cc1[nH]2)C(C)=C5CCC(=O)O)C(CCC(=O)O)=C4C)c(C)c3C=C`, the Potency entry (in experiment [1]; in experiment [2]; in experiment [3]; in [8]; in experiment [5]; with Aromatase (Homo sapiens)) was “inactive” in each case. For the same compound, in experiment [4], the compound was called inactive. Besides, the Potency in [6] is 4.25 µM [inconclusive] (active); in experiment [7], 1.06 µM (active).
In the case of `OC(CCN1CCCCC1)(c1ccccc1)C1CCCCC1` (stereo not given), the Potency result in experiment [1], in experiment [2], in experiment [3], in experiment [9], in [6] and in [7] was “inactive” in each case. In addition, the Potency result (in experiment [5]; with Aromatase (Homo sapiens)) was “inactive” each time. Also, in [4], the call was inactive.
Turning to `CCN(CC)CCc1nc(-c2ccccc2)no1`, the Potency entry in experiment [1], in experiment [2], in experiment [3], in [9], in [6] and in [7] was “inactive” throughout. Further, the Potency entry (in [5]; in the experiment with Aromatase (Homo sapiens)) was “inactive” in each case. Further, the compound was called inactive in experiment [4].
Turning to `CN(c1nccc(=O)[nH]1)C1CCN(c2nc3ccccc3n2Cc2ccc(F)cc2)CC1`, the Potency result in experiment [1], in experiment [2], in experiment [3], in experiment [6], in [8] and in experiment [5] was “inactive” each time. In addition, the Potency result in the experiment with Aromatase (Homo sapiens) is “inactive”. For the same compound, the compound was classed as inactive in experiment [4].
As for `CCCCOCCOCCOCCOCCO`, the Potency result in experiment [1], in experiment [2], in experiment [3], in experiment [9], in experiment [6] and in [8] was “inactive” throughout. Moreover, the Potency result (in experiment [5]; with Aromatase (Homo sapiens)) was “inactive” in each case. The outcome in experiment [4] was inactive.
Consider `NCc1ccccc1`, for which the Potency result in experiment [1], in experiment [2], in experiment [3] and in [5] was “inactive” in each case. Besides, the call in [4] was inactive.
As for `O=C(O)c1cccc(N(Cc2cccnc2)c2ccc(OC(F)F)c(OC(F)F)c2)c1`, the Potency entry in experiment [1], in experiment [2], in experiment [3] and in experiment [5] was “inactive” throughout. In experiment [4], the compound was called inactive.
With `Cc1cccc(C(C)(C)C)c1O`, the Potency entry in [1], in experiment [2], in experiment [3], in [6], in [7] and in [8] was “inactive” in each case. Besides, the Potency result (in [5]; with Aromatase (Homo sapiens)) was “inactive” throughout. The outcome in experiment [4] was inactive.
Turning to `CCOC(=O)C1=C(C)NC(C)=C(C(=O)OC)C1c1cccc([N+](=O)[O-])c1` (stereo not given), the Potency result in [1], in experiment [2], in experiment [3], in experiment [9], in experiment [6] and in [8] was “inactive” in each case. Moreover, the Potency entry (in experiment [5]; with Aromatase (Homo sapiens)) was “inactive” in each case. Also, the compound was called inactive in experiment [4].
Regarding `Cc1cc(NC(=O)C(=O)O)cc(C)c1Oc1ccc(O)c2c1CCC2`, the Potency entry in [1], in [2], in [9], in [6], in experiment [8] and in experiment [5] was “inactive” throughout. Moreover, in the experiment with Aromatase (Homo sapiens), the Potency entry is “inactive”. Also, the Potency was 0.0017 µM (active) in [3] and 38.6 µM (active) in experiment [7].
Regarding `CC(C)c1cccc(C(C)C)c1NC(=O)NS(=O)(=O)c1cc(C(C)(C)O)co1`, the Potency result in experiment [1], in experiment [2], in experiment [3] and in [5] was “inactive” in each case. In experiment [4], the result was inactive.
On to `O=C(/C=C/c1ccc(O)c(O)c1)O[C@@H]1C[C@](O)(C(=O)O)C[C@@H](O)[C@H]1O`, for which the Potency result in [1], in [2], in [3] and in experiment [5] was “inactive” in each case. Moreover, the call in [4] was inactive.
With `Cn1c(N)nc2nc[nH]c2c1=O`, the Potency result (in experiment [1]; in experiment [2]; in experiment [3]; in [5]; in the experiment with Aromatase (Homo sapiens)) was “inactive” throughout. Besides, the result in experiment [4] was inactive.
Turning to `CCCCCCc1ccc(N)cc1`, the Potency result in [1], in [3], in [6] and in experiment [5] was “inactive” in each case. Also, the Potency in [2] is 30.6 µM (active); in [9], 15.5 µM [inconclusive] (active); in [7] it was 21.7 µM (active). For the same compound, the call in experiment [4] was inactive.
For `O=CNc1ccccc1`, the Potency entry (in experiment [1]; in experiment [2]; in experiment [3]; in experiment [5]; with Aromatase (Homo sapiens)) was “inactive” in each case. Moreover, the compound was called inactive in experiment [4].
Turning to `CCN(CC)C(C)=O`, the Potency entry (in experiment [1]; in experiment [2]; in experiment [3]; in experiment [5]; in the experiment with Aromatase (Homo sapiens)) was “inactive” in each case. Moreover, the result in [4] was inactive.
